Hits are enriched below; roughly 3.4% of the tested compounds scored in any of these assays.
PP1 inh: counter-screen for PP5 inhibitors: inhibitors of human PP1-alpha | purified PP1alpha, OMFP fluorescence | hit rate 0.9% among 320,000 | P62136 | inhibition, % at 6.7 µM;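 active = inhibition above the mean inhibition of all tested compounds plus 3 SD, computed separately for each screening campaign, cut at about 15% in these data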
PAFAH1B3 inh: PAFAH1B3 (human) inhibition. Q15102. recombinant PAFAH1B3, FP-rhodamine probe, fluorescence polarization. inhibition, % at 3.39 µM. hit rate 0.28% among 340,000. AID 492972;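 active = inhibition above the screen-wide average of all tested compounds plus 3 SD, cut at about 25% in these data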;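 also: 0% = enzyme with DMSO only and 100% = wells lacking PAFAH1B3 protein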
Target sequence (Q15102 whole entry, looked up): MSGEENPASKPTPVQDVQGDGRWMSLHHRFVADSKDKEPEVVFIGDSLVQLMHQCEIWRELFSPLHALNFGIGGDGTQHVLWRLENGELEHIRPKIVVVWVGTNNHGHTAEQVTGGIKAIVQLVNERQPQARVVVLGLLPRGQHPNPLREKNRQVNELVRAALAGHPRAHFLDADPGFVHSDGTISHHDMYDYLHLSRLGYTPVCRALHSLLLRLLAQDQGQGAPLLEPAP
PAFAH1B2 FP inh: blocks human PAF acetylhydrolase 1b catalytic subunit 2; recombinant PAFAH1B2, FP-rhodamine activity probe, fluorescence polarization; P68402; AID 492953; inhibition, % at 3.39 µM; hit rate 1.2% among 340,000;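 active = inhibition above the mean of all tested compounds plus 3 SD, cut at about 24% in these data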;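 also: 0% = enzyme with DMSO and 100% = wells lacking PAFAH1B2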
pPAFAH inh: inhibitors of human plasma PAF acetylhydrolase (pPAFAH) | AID 463082 | recombinant pPAFAH, FP-rhodamine probe fluorescence polarization | inhibition, % at 3.39 µM | hit rate 1.5% among 330,000 | Q13093;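 active = inhibition above the mean inhibition across the screen plus 3 SD, cut at about 25% in these data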;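 also: inhibitors block binding of the rhodamine activity-based probe so polarization drops; 0% = enzyme with DMSO and 100% = wells lacking pPAFAH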
Target sequence (Q13093 whole entry, looked up): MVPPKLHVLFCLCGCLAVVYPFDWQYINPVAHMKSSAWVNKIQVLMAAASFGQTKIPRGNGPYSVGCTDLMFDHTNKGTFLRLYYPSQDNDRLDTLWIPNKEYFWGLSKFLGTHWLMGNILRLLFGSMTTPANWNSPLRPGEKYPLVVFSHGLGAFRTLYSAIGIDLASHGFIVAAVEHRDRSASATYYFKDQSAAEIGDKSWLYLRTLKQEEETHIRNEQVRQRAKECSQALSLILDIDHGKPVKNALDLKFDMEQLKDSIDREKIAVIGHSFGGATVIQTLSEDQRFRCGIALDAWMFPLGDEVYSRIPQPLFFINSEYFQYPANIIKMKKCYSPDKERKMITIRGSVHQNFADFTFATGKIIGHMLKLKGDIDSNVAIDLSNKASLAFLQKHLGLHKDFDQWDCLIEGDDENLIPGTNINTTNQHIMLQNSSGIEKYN
PP5 primary: inhibitors of human protein phosphatase 5 (PP5). inhibition, % at 6.7 µM. AID 1987. P53041. purified PP5c, OMFP substrate fluorescence. hit rate 0.18% among 320,000;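 active = inhibition above the campaign's mean inhibition across all tested compounds plus 3 SD, cut at about 9.5% in these data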;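 also: 0% = DMSO only and 100% = 100 µM cantharidin control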
PAFAH2 FP inh: inhibitors of human PAFAH2. recombinant PAFAH2, FP-rhodamine activity probe, fluorescence polarization. inhibition, % at 3.39 µM. hit rate 0.99% among 340,000. AID 492956;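 active = inhibition above the mean over all tested compounds plus 3 SD, cut at about 30% in these data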;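 also: inhibitors block probe labeling of enzyme so polarization drops; 0% = enzyme with DMSO and 100% = wells lacking PAFAH2 protein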
Active calls of the source: *; · = no result shown.

SMILES | PP1 inh | PAFAH1B3 inh | PAFAH1B2 FP inh | pPAFAH inh | PP5 primary | PAFAH2 FP inh
COC(=O)N1C(=O)[C@@](c2ccccc2)(C2CCCCC2)N1C(=O)OC | -2 | 8 | 2 | -8 | 0 | 1
CCc1ccc2nc(N(CCN(C)C)C(=O)c3ccc4ncsc4c3)sc2c1 | 5 | 9 | 6 | 5 | 0 | -3
Cc1ccc(C(=O)c2c(C)oc3c2C(=O)C(=O)c2ccccc2-3)cc1 | -1 | 7 | 4 | 26* | 5 | 13
CN(Cc1c(F)cccc1Cl)C(=O)CNC(=O)c1sc2ccccc2c1Cl | -7 | 0 | -1 | -1 | 0 | -5
COc1ccccc1NC(=O)Cc1cccc2ccccc12 | -1 | 6 | 2 | 0 | 2 | -3
O=C(CC1SC(=O)N(c2ccccc2)C1=O)Nc1ccc(Br)cc1 (configuration not stated) | 4 | · | · | 32* | 0 | ·
COc1ccccc1C(=O)Nc1ccc(Oc2nnc(-c3ccc(C)cc3)c3ccccc23)cc1 | 13 | -9 | -5 | -8 | 2 | -10
CCOc1ccc(/C=C(\C)C(=O)c2c(C)cc(C)[nH]c2=O)cc1 | 0 | 11 | 2 | -2 | 0 | 2
CC(C)n1cnc2c(NCc3ccccc3)cc(Cc3ccc(F)cc3)cc21 | 3 | 7 | 5 | 28* | 0 | 17
O=C(CN1CCN(S(=O)(=O)c2ccc(Br)cc2)CC1)Nc1ccc(F)cc1 | 0 | 1 | 28* | -2 | 5 | 6
C[C@H](CO)N1C[C@H](C)[C@@H](CN(C)C(=O)Nc2ccc(C(F)(F)F)cc2)Oc2c(NC(=O)Nc3ccccc3)cccc2C1=O | · | -9 | 57* | 1 | · | -9
C=CCC[C@H](Cc1ccc(F)cc1)C(=O)O[C@H](CNC(=O)[C@@H](CC=C)CC(=O)N(CCO)Cc1ccccc1)c1ccccc1 | · | 5 | 27* | 19 | · | 6
O=C(NCc1ccccc1Br)c1ccco1 | -5 | -2 | 2 | -2 | 3 | -1
CCCCCCCC/C=C\CCCCCCCC(=O)O | 3 | 6 | 16 | 4 | 0 | 15
OC(c1ccc(Cl)cc1)c1nccc2ccccc12 (configuration not stated) | 3 | 12 | 1 | 2 | 2 | 3
C[C@H]1COC(=O)CCCC/C=C\C[C@H](CC(=O)N(CCO)Cc2ccccc2)C(=O)N1 | · | 12 | 3 | 3 | · | 2
Cc1ccc(S(=O)(=O)Nc2ccccc2C(=O)N2CCCCCC2)cc1 | · | 8 | 4 | · | · | 1
O=C(OCCCN=C1NS(=O)(=O)c2ccccc21)c1cccs1 | -2 | 12 | 1 | 3 | 1 | 5
O=C(NC1CCCC1)c1cc(-c2ccc(Cl)cc2Cl)on1 | -2 | 5 | -1 | -2 | 1 | -4
CC1Sc2ccc(C(=O)OCc3ccccc3Cl)cc2NC1=O (configuration not stated) | -8 | 4 | 3 | 29* | 0 | 10
CNS(=O)(=O)c1cccc(C(=O)OCC(=O)c2c(N)n(Cc3ccccc3)c(=O)n(C)c2=O)c1 | · | 0 | 0 | · | · | 2
O=C(c1cc(-c2ccc(Cl)cc2)on1)N1CCOCC1 | -2 | 2 | 1 | 4 | 0 | -3
Cc1ccc(C(=O)C2=C(O)C(=O)N(Cc3cccnc3)C2c2ccc(Cl)c(Cl)c2)o1 (configuration not stated) | 30* | -3 | 0 | 5 | 1 | 3
Cc1ccc(S(=O)(=O)N(C)C)cc1NC(=O)C(C)OC(=O)c1ccc2c(=O)n3c(nc2c1)CCC3 (configuration not stated) | · | 2 | 0 | · | · | 2
O=C(Nc1ccc(Cl)cc1)Nc1ccc(S(=O)(=O)Nc2ncccn2)cc1 | -3 | 2 | -1 | 0 | 0 | -5
SMILES | PP1 inh | PAFAH1B3 inh | PAFAH1B2 FP inh | pPAFAH inh | PP5 primary | PAFAH2 FP inh
Cc1ccc(SCc2[nH]nc3c2C(c2ccc(C)o2)C(C#N)=C(N)O3)cc1 (configuration not stated) | 7 | 3 | 21 | 0 | 3 | 13
COc1ccc(S(=O)(=O)Nc2ccc3c(c2)C(=O)N([C@@H](C)CO)C[C@H](C)[C@H](CN(C)S(=O)(=O)c2ccc(F)cc2)O3)cc1 | · | 9 | 39* | 17 | · | 6
COc1ccc(C2=CC3=C(Br)C(=O)C(C)(OC(=O)c4cccs4)C(=O)C3=CO2)cc1 (configuration not stated) | 7 | 1 | 9 | 28* | 2 | 10
N#CC1(NC(=O)COc2ccccc2[N+](=O)[O-])CCCCC1 | -3 | -1 | 2 | 2 | 0 | 3
CCc1nn2c(=O)cc(COC(=O)c3cc(Cl)c(OC)c(OC)c3)nc2s1 | -1 | 7 | 1 | 3 | 1 | 6
CS(=O)(=O)Nc1ccc(C(=O)Nc2ccccc2Sc2ccccc2)cc1 | 2 | -1 | 5 | 30* | 0 | -3
Cc1ccc(C)c(NC(=O)COc2coc(CN3CCc4ccccc4C3)cc2=O)c1 | -1 | 1 | 3 | 8 | -1 | 3
Cc1[nH]c2ccccc2c1N=Nc1cccc(C(=O)O)c1 | 0 | 8 | 2 | 5 | 1 | 7
CC1CCN(S(=O)(=O)c2ccc(NC(=O)CN3CCCCCC3)cc2)CC1 | 2 | 2 | 30* | 8 | 2 | -3
O=C(O)c1ccc(CNC(=O)C23CC4CC(CC(C4)C2)C3)cc1 | -3 | 9 | 29* | 2 | 1 | -8
Cc1csc(=O)n1CC(=O)OC(C)C(=O)Nc1ccc(N(C)C)cc1 (configuration not stated) | · | -4 | 3 | · | · | -1
O=C(NC1CCOCC1)C1CCC(=O)N(CCc2cccc(F)c2)C1 (configuration not stated) | -3 | 9 | 5 | 2 | 2 | -2
O=C(CCn1nnc2ccccc21)Nc1nnc(-c2ccccc2F)s1 | 17* | 2 | 0 | 5 | 3 | -1
CC1CC(OC(=O)CN2CCCCC2)CC(C)(C)C1 (configuration not stated) | -3 | · | · | 10 | 1 | ·
O=c1c(-c2ccccc2)c(-c2ccccc2)oc2cc(O)cc(O)c12 | 12 | 8 | 22 | 1 | 2 | 4
O=C(COC(=O)c1cccc(Oc2ccccc2)c1)NCc1ccco1 | -3 | -5 | 1 | 34* | 1 | 36*
Cc1ccc2nsnc2c1NC(=O)c1ccc(-c2cc(Cl)ccc2Cl)o1 | 25* | -6 | -3 | 3 | 4 | -3
CCCCNC(=O)Oc1c(Br)cc2sc(=O)oc2c1Br | 3 | · | · | 52* | 0 | ·

Screening data: PubChem BioAssay, The Scripps Research Institute Molecular Screening Center
